# Bioassay records from PubChem BioAssay.
# SW480 rereplic – inducers of DNA re-replication in SW480 colon cancer cells; SW480 DNA re-replication, Hoechst DNA content imaging, 48 h; Potency, µM (top dose mostly 46.1 µM), for the others: at the highest dose re-replication activation, actives largely listed as activators; 340,000 compounds, 1.8% hits; further: potency means the concentration at half of the fitted maximal effect; % of control where 0% means no effect; nearly all actives have a fitted effect of over 55% in size
#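 Treated cells incubate 48 hr (37 C, 5% CO2), are stained 40 min with Hoechst, and nuclear fluorescence is enumerated; a rise in nuclei with high DNA signal marks re-replication.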
# ASM inhibitor – human S-ASM enzyme inhibition; P17405; Potency, µM (series often up to 57.5 µM), for inactives: at the top dose activity change, negative = inhibition, most hits filed as inhibitors; placental ASM, HMU-PC fluorogenic substrate, 60 min; 340,000 compounds, 0.006% hits; AID 504937; further: potency means the concentration at half of the fitted maximal effect
# Target sequence (P17405 47-631 limits assumed): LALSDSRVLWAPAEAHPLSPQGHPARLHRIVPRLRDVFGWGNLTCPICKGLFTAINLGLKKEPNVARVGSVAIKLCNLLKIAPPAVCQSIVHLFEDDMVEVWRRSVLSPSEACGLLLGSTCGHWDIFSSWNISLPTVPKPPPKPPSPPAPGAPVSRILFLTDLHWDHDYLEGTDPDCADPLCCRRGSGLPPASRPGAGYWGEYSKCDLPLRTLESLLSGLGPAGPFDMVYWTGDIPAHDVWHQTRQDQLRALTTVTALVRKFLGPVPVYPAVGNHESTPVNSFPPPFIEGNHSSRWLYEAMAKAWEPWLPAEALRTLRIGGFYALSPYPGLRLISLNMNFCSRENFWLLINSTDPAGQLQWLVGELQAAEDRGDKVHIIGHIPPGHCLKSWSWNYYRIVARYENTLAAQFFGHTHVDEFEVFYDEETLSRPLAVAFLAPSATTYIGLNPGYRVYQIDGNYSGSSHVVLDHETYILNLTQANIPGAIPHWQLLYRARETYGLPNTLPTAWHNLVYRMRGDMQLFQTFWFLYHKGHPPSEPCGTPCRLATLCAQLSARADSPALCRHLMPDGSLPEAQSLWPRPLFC
#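 Human placenta-derived ASM enzyme was preincubated with compound for 10 minutes at room temperature, then given fluorogenic substrate HMU-PC0 (9 uM final) for 60 minutes at 37 °C; a pH 10 stop preceded fluorescence reading at Ex 386/Em 447 nm.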
# Giardia killer – kills Giardia lamblia. Giardia lamblia trophozoite viability. 340,000 compounds, 0.15% hits. activity change, % at 7.66 µM, hits read low; in the data active means activity change below about -80%; inconclusive means between about -30% and that limit;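 further: parasites exposed to compound for two days anaerobically before the ATP read; on the % scale 0 is the no-effect control and ±100 the full control effect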
#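 ATP-content bioluminescence gauges trophozoite survival. Cells (100/well) receive compound and incubate anaerobically for 48 hrs at 37 deg C; detection reagent follows for 15-30 min at room temperature.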
# KB-3-1 tox – KB-3-1 parental cell cytotoxicity; KB-3-1 viability, CellTiter-Glo ATP luminescence, 72 h; 400,000 compounds, 1.4% hits; Potency, µM (top dose mostly 46.1 µM), usual class: cytotoxic; further: potency means the concentration at half of the fitted maximal effect; on the % scale 0 is the no-effect control and ±100 the full control effect; nearly all actives have a fitted effect of over 60% in size
#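 Parental KB-3-1 adenocarcinoma cells in phenol-red-free DMEM with 10% FBS were pin-treated with compounds at several concentrations, incubated 72 h at 37 °C, and viability read by CellTiter-Glo luminescence; concentration-effect curves were fitted after normalization.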
# MCF10A rerep – inducers of DNA re-replication in MCF 10A breast cells. Potency, µM (doses to about 46.1 µM), inactives show at the top dose activity, positive = re-replication, hits mostly activators. 350,000 compounds, 2.9% hits. MCF 10A DNA re-replication, Hoechst nuclear intensity, 48 h; further: potency means the concentration at half of the fitted maximal effect; % of control where 0% means no effect; nearly all actives have a fitted effect of over 50% in size
# KB-V1 MDR tox – kills drug-selected multidrug resistant KB-V1 cells; KB-V1 MDR cells viability, CellTiter-Glo, 72 h; Potency, µM (doses to about 46.1 µM), most hits filed as cytotoxic; 400,000 compounds, 3.4% hits; AID 1347076; further: potency means the concentration at half of the fitted maximal effect; on the % scale 0 is the no-effect control and ±100 the full control effect; nearly all actives have a fitted effect of over 60% in size
#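 Drug-selected KB-V1 cells, grown in DMEM lacking phenol red with 10% FBS, receive compound titrations; after three days at 37 degrees C, surviving cell ATP is quantified by CellTiter-Glo luminescence and responses normalized and curve-fitted.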
# * = called active by the depositor; i = inactive; ? = inconclusive; . = no result shown; [ ] = another dose, or the depositor's remark. Most compounds without a hit are left out; they make up all but 6.9% or so of the library. Unless noted, the call rests on the fitted dose curve; in most records, active means well fitted curve in the direction sought with a large enough effect; inconclusive means small, poorly fitted or top-dose-only effect, or another doubt; inactive means no such curve, though single readings can be large; an effect the other way counts as inactive or inconclusive.
SMILES,SW480 rereplic,ASM inhibitor,Giardia killer,KB-3-1 tox,MCF10A rerep,KB-V1 MDR tox
COc1ccc(NS(=O)(=O)c2cccc(NC(=O)c3ccc(Cl)nc3)c2)cc1,?,-11%,-3,?,-7%,2.9µM*
Fc1ccc(CNCc2ccccc2C(F)(F)F)cc1,18µM*,0%,-10,i,-1%,i
COc1ccc(N(CC(=O)N2CCN(c3cccc(OC)c3)CC2)S(=O)(=O)c2c(C)noc2C)cc1,.,.,.,i,.,i
CCOc1ccc(CNC(=O)c2ccc3c(c2)c(C)c(C)n3Cc2ccccc2)cc1OC,.,.,.,i,.,i
COC(=O)COc1cccc(NC(=O)C(c2ccccc2)c2ccccc2)c1,-2%,-3%,11,i,6%,i
CC(=O)Nc1ccc(S(=O)(=O)Oc2ccc(N3C(=O)C4CCCCC4C3=O)cc2)cc1 (configuration not stated),-16%,-1%,0,?,9%,18µM*
O=c1cc(O)c2c(=O)n(C3CCCCC3)c3ccccc3c2o1,0%,0%,13,?,?,4.1µM*
O=C(Cc1ccc(Cl)cc1)Nc1ccc(SC(F)F)cc1,-35%,-11%,-12,?,?,21µM*
C[C@@H]1CC2[C@@H]3CC[C@H]4CC(=O)CC[C@]4(C)C3=CC[C@]2(C)[C@@]1(O)C(=O)CO (some centres not stated),0%,4%,-5,i,-5%,i
CC(=O)c1ccc(NC(=O)Cn2nc(C(F)(F)F)c3c2CCCC3)cc1,.,.,.,i,.,i
CN(C)/C=C/C(=O)c1ccccc1OCc1cnc(Cl)s1,?,-2%,?,i,18µM*,i
COCCCNC(=O)C(=O)Nc1ccc2c(c1)N(S(=O)(=O)c1cccs1)CCC2,1µM*,-2%,4,1.2µM*,1.3µM*,1µM*
CCCNC(=O)C1CCC(Cn2c(=O)c3sccc3n(CC(=O)Nc3ccccc3C)c2=O)CC1 (configuration not stated),.,.,.,i,.,i
COc1ccc(NC(=O)CN2CCN(Cc3ccc(F)cc3)S2(=O)=O)cc1Cl,.,.,.,i,.,i
O=C(Oc1ccc(Cl)c2cccnc12)c1ccco1,?,-1%,-19,?,7.3µM*,?
O=C(C1CC1)N1CCc2cc(Br)cc(S(=O)(=O)N3CCN(c4cccc(C(F)(F)F)c4)CC3)c21,.,.,.,i,.,?
CCn1cc(CN2CCC(C(=O)Nc3cccc(-c4cccc(F)c4)c3)CC2)cn1,2%,4%,-10,.,0%,.
COc1ccc(C(C(=O)NC2CCCC2)N(C(=O)c2snc(-c3ccc(F)cc3)c2N)c2cccc(F)c2)cc1 (configuration not stated),21µM*,3%,6,i,?,i
CCc1ccc(N=c2c([N+](=O)[O-])nn(-c3ccccc3)n2O)cc1,1%,-5%,?,i,?,?
CCN(Cc1nc2ccccc2c(=O)[nH]1)C(=O)c1cccc(OCc2c(C)noc2C)c1,-1%,1%,-3,?,4%,?
Cc1ccc(NCCC(=O)c2cccc([N+](=O)[O-])c2)cc1,?,0%,-13,i,6.5µM*,i
CCOC(=O)c1ccc(/C=C2/C=C(c3ccccc3)N(c3ccc(Cl)c(C(=O)O)c3)C2=O)cc1,10%,-1%,-14,?,21µM*,i
CN(C)c1ccc(/C=C/c2nc3ccccc3o2)cc1,.,.,.,i,.,i
C/C(=N\NC(=O)c1c(Cl)c(C)nn1C)c1ccc(NC(=O)COc2ccc(Cl)cc2C)cc1,-1%,-5%,-1,i,21µM*,i
COc1ccc(-n2nc([N+](=O)[O-])c(=NCc3cccnc3)n2O)cc1,-7%,-2%,-97*,i,-6%,21µM*
SMILES,SW480 rereplic,ASM inhibitor,Giardia killer,KB-3-1 tox,MCF10A rerep,KB-V1 MDR tox
CC1CC(C)CN(c2nc(NCc3ccco3)nc(N)c2[N+](=O)[O-])C1 (configuration not stated),6%,-15%,35,?,?,?
COc1ccc(-c2nc3ccc(NC(=O)COC(C)=O)cc3c(=O)n2Cc2ccccc2)cc1COc1ccc(NC(C)=O)cc1,.,.,-17,.,.,.
Cc1cc(NC(=O)Cn2c(=O)n(Cc3ccccc3)c(=O)c3ccccc32)no1,8%,-2%,-2,i,12%,7.3µM*
Cc1cc(N2CCN(S(=O)(=O)c3ccccc3)CC2)c2ccccc2n1,?,1%,14,i,3.7µM*,?
CCn1c(=O)cc(SCC(=O)Nc2ccc(C)cn2)c2ccccc21,?,-2%,5,i,10µM*,?
CCOC(=O)c1cc2c(=O)n3cccc(C)c3nc2n(Cc2ccco2)c1=NC(=O)c1ccc(C)cc1,-8%,4%,-12,i,-1%,i
Cc1nn(-c2ccccc2)c(Cl)c1/C=N/Nc1nc2ccccc2[nH]1,?,-5%,-8,?,7.3µM*,?
COc1ccc2c(c1)C1C=CCC1C(c1cc3c(cc1Br)OCO3)N2 (configuration not stated),9.2µM*,-8%,1,?,3.7µM*,i
COc1ccc(N=C2NC(=O)/C(=C\c3ccco3)S2)cc1,8%,6%,-8,i,?,i
COc1ccc(/C=N/NC(=O)c2ccccc2Cl)cc1CSc1nc2ccccc2s1,5.8µM*,-4%,12,5.8µM*,0.82µM*,7.3µM*
C=CCN(c1ccccc1)S(=O)(=O)c1cccc(C(=O)NC2CCN(Cc3ccccc3)CC2)c1,?,.,-19,21µM*,?,?
CCC(=O)Nc1nn(CC(C)C)c2nc3ccc(C)cc3cc12,18µM*,308%,6,i,?,i
O=C(NCc1cccc(Cl)c1)c1cccc(OC2CCN(C(=O)C3CC3)CC2)c1,-6%,-2%,5,23µM*,?,?
Cc1ccc(/C=C/C(=O)Nc2ccc3nc(N4CCC(C)CC4)cc(C)c3c2)cc1,.,.,.,i,.,i
O=c1[nH]c2cc3c(cc2cc1C(c1nnnn1Cc1ccccc1)N1CCCc2ccccc21)OCO3 (configuration not stated),17%,17%,-6,?,3.7µM*,i
COC(=O)[C@@]1(Cc2ccc(OC)cc2)[C@@H]2C(=CC(=O)[C@H]2CC(=O)C(=O)N2CCCC2)CN1C(=O)c1ccccc1,?,10%,-6,9.2µM*,23µM*,?
Cc1ccc(Cc2c(-c3ccc(F)cc3)nc3c(Cl)cc(C(F)(F)F)cn23)cc1,.,.,.,?,.,i
Nc1ccc(-c2cc3ccccc3oc2=O)cc1,0%,8%,-2,i,6%,i
Cc1ccc(S(=O)(=O)N(C)CC(=O)N(C)Cc2cccs2)cc1,.,.,.,i,.,i
CCN1C(=O)CSC1=Nc1ccc(C(=O)O)cc1,7%,6%,8,i,-13%,i
COc1ccccc1-n1c(SCC(=O)c2ccc(O)cc2O)nc2cc([N+](=O)[O-])ccc21,-6%,-13%,-1,i,?,16µM*
